Several values for one entry are separate records, joined by “and”; a condition that tells them apart may be missing. Identical values can stand only once. Out of some 34,000 compounds screened, about 290 (0.85%) showed an effect of 50% or more. The sample holds strong results, similar compounds and a random draw of the others, so the mix is not that of the screen.

This test relates to Plasmodium falciparum. The experiment in a line: Plasmodium falciparum sporozoite viability assay. It counts as functional, organism-based. Also on record: scale not given: in the data most compounds retested in dose-response had high values.

For `CCOCCCNC(=O)C1(C)CCC(=O)N1Cc1ccccc1F` (stereo unspecified), the “Percent Effect” value is given as -5.282%. Turning to `CN(C)c1ccc(C(=O)N2CCC(c3cc4ncccc4[nH]3)CC2)cc1`, the “Percent Effect” value worked out at -1.989%.

On to `CN(C)C(=O)c1cccnc1SCc1ccccc1Cl`, for which the “Percent Effect” value is -19.98%. On the same count and under the same terms, the value for `CCc1n[nH]c(C2CN(C(=O)c3ccnc(C)n3)CCO2)n1` (stereo unspecified) was -2.148%; that for `Cc1nn(C)cc1C(=O)N1CCC(C(=O)c2nc3ccccc3s2)CC1` was 4.427%; that for `CNS(=O)(=O)Cc1cccc(CNC(=O)Nc2cn[nH]c2)c1` was 3.105%. For the compound `c1cncc(CN2CCCC3(COCCN(c4cncnc4)C3)C2)c1` (stereo unspecified), the “Percent Effect” value was -1.976%. Consider `Cc1n[nH]c(C)c1CC(=O)NCc1ccccc1Cl`, for which the “Percent Effect” value is on record as -5.904%. Regarding `CN(C)CCCn1cnc2cc(NC(=O)c3n[nH]c4c3CCC4)ccc21`, the “Percent Effect” value (10 mM as filed; unlikely as a test dose) is -35.39% and -25.92%. Same read-out and setting: next, `O=C(Nc1ccccc1F)c1nn(C2CCS(=O)(=O)C2)c2c1CCCC2` (stereo unspecified): 38.15% and 35.56%. Consider `CC(C)(CO)Nc1cc(-c2ccncc2)ncn1`, for which the “Percent Effect” value is -5.504%.

In the case of `CC(C)(C)c1cn2nc(N3CCOC(Cn4cncn4)C3)sc2n1` (stereo unspecified), the “Percent Effect” value worked out at 8.052%. `COc1ccccc1OCCNC(=O)CN1CCc2cncnc2C1`: the “Percent Effect” value is -7.271%.

As for `O=C(c1ccc(C2CCCO2)s1)N1CCOCC1` (stereo unspecified), the “Percent Effect” value (10 mM as filed; unlikely as a test dose) was -24.05% and -11.59%. Consider `CC(O)CN1CCN(Cc2csc(-c3cnn(C)c3)n2)CC1` (stereo unspecified), for which the “Percent Effect” value was 8.176%. In the case of `Cc1cccc(C(=O)N2CCN(C(=O)Cc3ccccn3)CC2)c1C`, for the setting “10 mM as filed; unlikely as a test dose”, the “Percent Effect” value was 0.7402% and -14.31% and -17.8%.

Consider `CCNC(=O)c1cc(OC)c2cc(F)cc(C)c2n1`, for which the “Percent Effect” value was 1.557%. Still for that read-out and setting: the value for `Cc1ccc(N2CCCC(NCC3=Cc4ccccc4OC3)C2)nn1` (stereo unspecified) was 9.337%. For the compound `CC(=O)N1CCC(c2ccnc(Nc3ccc(C)cn3)n2)C1` (stereo unspecified), where the note is “10 mM as filed; unlikely as a test dose”, the “Percent Effect” value is -6.604% and -1.275% and 4.318%. With `CCOc1ccccc1OC1CCN(Cc2ccn(C)c(=O)c2)CC1`, the “Percent Effect” value was 8.133%. Consider `CCn1ccc(C(=O)N(C)Cc2cnn(-c3cccc(OC)c3)c2)n1`, for which the “Percent Effect” value (10 mM as filed; unlikely as a test dose) was -38.3% and -41.56%. Turning to `Cc1nc(C)n(CC2CCCN(CCOc3ccccc3C#N)C2)n1` (stereo unspecified), the “Percent Effect” value is on record as 12.74%. Same read-out and setting: the value for `O=C(O)c1ccccc1-c1ccc(CN2CCOCC2)cn1` was 6.918%; that for `CCOc1ccc(CCCC(=O)N2CCC(C(=O)NC)C2)cc1C` (stereo unspecified) was -7.967%; that for `CN(C)c1ncc(-c2ccc(F)cc2)c(C2CNCCO2)n1.Cl` (stereo unspecified) was 8.117%. Still for that read-out and setting: the value for `CC1=Nc2c(c(=O)[nH]n2C2CCCC2)C(c2ccc(C(=O)O)cc2)S1` (stereo unspecified) was -7.784%. Take `Cc1ccc(Sc2ccc(N3CCCC(C(=O)O)C3)nn2)cc1` (stereo unspecified): for the setting “10 mM as filed; unlikely as a test dose”, the “Percent Effect” value was 24.7% and 21.38%. The same measure, in the same setting: the value for `Clc1ccc2nc(N3CCC(NCCCC4CCOC4)CC3)sc2c1` (stereo unspecified) was 74.93% and 78.72%. For `CC(O)CNCc1ccc(OCc2ccc3c(c2)OCCO3)cc1.Cl` (stereo unspecified), the “Percent Effect” value (10 mM as filed; unlikely as a test dose) is 88.95% and 91.02% and 83.06%. `COc1cccc(-c2cc(C3CCCNC3)ccn2)c1` (stereo unspecified): the “Percent Effect” value was found to be 10.99%. Consider `CC(C)(C)c1ncc(C(=O)NCCSc2ccccn2)c(O)n1`, for which the “Percent Effect” value (10 mM as filed; unlikely as a test dose) was 98% and 98.19%. With `CCN1CCN(c2ccc(CNC(=O)Cc3c(C)noc3C)cn2)CC1`, the “Percent Effect” value is on record as 9.727%. On to `CSCC[C@H](N)c1nnc(SCc2cc(C)ccc2C)o1.Cl`, for which the “Percent Effect” value is listed as -8.516%. As for `OC(COCc1ccc2c(c1)OCO2)CN1CC(n2cccn2)C1` (stereo unspecified), the “Percent Effect” value is 13.47%. Same read-out and setting: next, `O=C(Cn1cccc2cc(-c3ccc(F)cc3)nc1-2)N1CCC(O)CC1`: -1.811%; `Cc1ccc(C(C)NC(=O)CNCCn2cccn2)cc1C` (stereo unspecified): -5.595%; `CCN1CC[C@@]2(C(=O)N3CCOCC3)CCN(C(=O)C(C)C)CC[C@@H]12.O=C(O)C(F)(F)F`: 20.75%. For the compound `Cc1nc(C(=O)NCc2ccccn2)cc(C2CCCN2)n1` (stereo unspecified), the “Percent Effect” value is recorded as 15.86%.

`CS(=O)(=O)CCCNC(=O)Nc1sc2ccccc2c1Cl`: the “Percent Effect” value (10 mM as filed; unlikely as a test dose) is -22.09% and -10.77% and -17.84%. The same measure, in the same setting: the value for `COc1ccc(-c2noc(-c3ccc(N4CCC[C@H]4CO)nc3)n2)cc1` was 49.77% and 66.78% and 41.57%; that for `CCn1ncc2c1CCCC2NCc1ccc2c(c1)OCCO2` (stereo unspecified) was 33.22% and 25.15%; that for `Cn1cc(-c2cnc(N3CCOCC3)nc2)cc1C(=O)N1CCOCC1` was -17.52% and -24.5% and -14.42%. The same measure, in the same setting: the value for `Cn1cc(CCC(=O)NS(=O)(=O)N2CCCc3ccccc32)cn1` was 95.69% and 93.95% and 93.94%; that for `CSc1ccccc1C(=O)Nc1ccc(OC2CCN(C)CC2)cc1` was 86.05% and 73.83% and 74.05%; that for `O=C(Cn1cnc2cc3c(cc21)OCCCO3)NC1CCCC1` was 34.04% and 26.95% and 25.51%.

Turning to `COc1cccc(CNC(=O)C(c2cccc(F)c2)N2CCOCC2)c1` (stereo unspecified), the “Percent Effect” value is -3.044%. Still for that read-out and setting: next, `COc1ccc(CN(C)[C@@H]2CN(C(=O)c3cnn(C)c3)C[C@H]2O)cc1`: 2.355%; `CCn1ncc2c1C(COC)CN(Cc1ccc(F)cc1)C2.O=C(O)C(F)(F)F.O=C(O)C(F)(F)F` (stereo unspecified): 5.175%; `O=C(CC1CC1)N1Cc2nccn2CC(Cn2ncccc2=O)C1` (stereo unspecified): 1.18%. The same measure, in the same setting: the value for `CC(=O)N1CCC(C(=O)c2cnn(-c3ccccc3)c2N)C1` (stereo unspecified) was -4.265%. Turning to `CCOC(=O)C1CCN(C(=O)c2cnn(-c3ccc(C)cc3)c2N)CC1`, the “Percent Effect” value worked out at -31.22%. Same read-out and setting: the value for `O=C(O)C(F)(F)F.O=C(O)C(F)(F)F.c1ccc(NCc2cnc3n2CCN(CC2CCOC2)CC3)nc1` (stereo unspecified) was -7.491%. The same measure, in the same setting: the value for `CCCn1cc(NC(=O)c2ccc(S(C)(=O)=O)cc2)ccc1=O` was -6.389%. For the compound `c1cncc(CCc2nc(C3CC3)nn2-c2ccc3c(c2)OCCO3)c1`, where the note is “10 mM as filed; unlikely as a test dose”, the “Percent Effect” value is 41.36% and 42.97%. Same read-out and setting: the value for `COc1cccc(-n2cc(CN(C)C(=O)c3cc[nH]n3)cn2)c1` was -69.36% and -66.93%; that for `c1cc(-c2noc(CN3CCc4c(ncn4C4CC4)C3)n2)cs1` was 83.48% and 80.24%. Same read-out and setting: next, `c1ccc(-c2noc(CN3CCc4c(ncn4C4CC4)C3)n2)nc1`: 42.55% and 46.63%; `O=C(Nc1cc(-c2ccccc2)on1)N1CCN(CCO)CC1`: 64.88% and 38.14%. On the same count and under the same terms, the value for `CN1CCN(S(=O)(=O)c2ccc(Cl)c(Cl)c2)c2cnccc21` was -22.78% and -8.887%. As to `CC(C)CN1C(=O)C[C@@H]2[C@@H]1CCN2Cc1cccc(C#N)c1.O=C(O)C(F)(F)F`, the “Percent Effect” value is recorded as 7.99%. Consider `O=C(Nc1ccc(Cl)cn1)c1nn(C2CCS(=O)(=O)C2)c2c1CCCC2` (stereo unspecified), for which the “Percent Effect” value (10 mM as filed; unlikely as a test dose) was 72.26% and 68.39%. On to `CCOc1ccc(C(=O)N2CCCC(n3ccnc3C)C2)cc1OC` (stereo unspecified), for which the “Percent Effect” value is recorded as 0.3069%. On to `Cc1cccc(-c2noc([C@@H]3Cc4nc[nH]c4CN3)n2)c1`, for which the “Percent Effect” value (10 mM as filed; unlikely as a test dose) is 77.23% and 75.76%. Still for that read-out and setting: next, `CSc1cc2c(cc1NC(=O)NCc1ccncc1)OCCO2`: -14.95% and -16.58%. Turning to `COc1cc(CCC(=O)NC(C)C(=O)O)ccc1OCC(F)(F)F` (stereo unspecified), the “Percent Effect” value came out at -11.4%. For the compound `CCc1ccc(C(=O)O)cc1S(=O)(=O)Nc1ccc(F)c(C#N)c1`, the “Percent Effect” value is on record as 9.76%. As to `CC(Nc1nccc(CCC(F)(F)F)n1)c1nc(-c2ccccn2)no1` (stereo unspecified), the “Percent Effect” value (10 mM as filed; unlikely as a test dose) was 60.54% and 52.08%. Same read-out and setting: next, `Cn1cnc2cc(NC(=O)c3n[nH]c4c3CCC4)ccc21`: -48.98% and -33.08%. Regarding `COc1cccc(OCC2CCCN(C3CCN(C(C)=O)CC3)C2)c1` (stereo unspecified), the “Percent Effect” value (10 mM as filed; unlikely as a test dose) was -11.14% and -12.8% and -12.12%. Turning to `CCN(CC)S(=O)(=O)c1cc2c3c(c1)c(C)cc(=O)n3CC2`, the “Percent Effect” value was 16.61%.

As for `O=C1COc2cc(OC[C@@H]3CCCN4CCCC[C@H]34)ccc21`, the “Percent Effect” value is recorded as -3.094%. In the case of `COC(=O)CCCNC(=O)N1CCc2c([nH]c3ccc(Cl)cc23)C1`, the “Percent Effect” value (10 mM as filed; unlikely as a test dose) was 80.07% and 78.06%. On the same count and under the same terms, next, `Cc1[nH]/c(=N\C(=O)c2csc(NC3CCCC3)n2)sc1C`: 52.39% and 34.41%. Turning to `COC1COC2(CCN(CC3CCOCC3)CC2)C1.O=C(O)C(F)(F)F` (stereo unspecified), the “Percent Effect” value was determined as 2.7%. For `CN1CCN(C2CCN(c3cnc4ccccc4n3)CC2)C1=O`, the “Percent Effect” value (10 mM as filed; unlikely as a test dose) was 71.66% and 96.44% and 85%. Consider `CSc1nccc(N2CCC(NCc3ccc4c(c3)OCO4)CC2)n1`, for which the “Percent Effect” value is 4.585%. Same read-out and setting: next, `CSc1nnc(CNC(=O)Nc2ccccc2F)n1C`: -0.259%.

With `CC(C)Nc1ncnc2c1CCN(C(=O)c1ccc[nH]1)CC2`, the “Percent Effect” value stood at -7.967%. The same measure, in the same setting: next, `N#Cc1cc(NC(=O)c2ccccc2)ccc1N1CCC(O)CC1`: -10.71%. Still for that read-out and setting: the value for `CC(NCC1=Cc2cc(Cl)ccc2OC1)c1nnc2n1CCCC2` (stereo unspecified) was -0.2255%. For the compound `Cn1cc(-c2nc(CN3CCc4c(ncn4C)C3)cs2)cn1`, the “Percent Effect” value (10 mM as filed; unlikely as a test dose) was 16.12% and 15.46% and 16.04%.

As for `CC(O)CN1CCN(Cc2csc(-c3ncccn3)n2)CC1` (stereo unspecified), the “Percent Effect” value (10 mM as filed; unlikely as a test dose) was 68.95% and 42.73% and 61.03%.

With `COc1cccc(-c2ccnc(C3CCNCC3)c2)c1`, the “Percent Effect” value is given as 4.65%. With `CC(C)N(C)[C@@H]1CCN(S(C)(=O)=O)[C@H]1Cc1ccccc1`, the “Percent Effect” value is listed as 3.466%. For the compound `CN1CC(=O)N(c2cccc(F)c2)CC12CCN(CC1CC1)C2.O=C(O)C(F)(F)F.O=C(O)C(F)(F)F` (stereo unspecified), the “Percent Effect” value is reported as -25.37%. Still for that read-out and setting: the value for `CC(=O)NCC(=O)N1CCOC(c2cccc(N)n2)C1` (stereo unspecified) was 2.685%; that for `O=C1NCCN1C1CCN(CCOc2cccc3ccccc23)CC1` was 0.4468%. For the compound `CN(C)CC1CN(Cc2nc(-c3ccccn3)no2)CCO1` (stereo unspecified), the “Percent Effect” value was determined as 24.23%. For the compound `CC(C)C(=O)N1CCCC(c2cncc(Oc3cccnc3)n2)C1` (stereo unspecified), the “Percent Effect” value was found to be -4.997%.

With `CC(CN1CCC(CCO)CC1)n1cnc2ccccc21` (stereo unspecified), the “Percent Effect” value (10 mM as filed; unlikely as a test dose) is -16.85% and -31%. In the case of `Cc1cccc(NC2CCN(C(=O)Nc3cc(F)cc(F)c3)CC2)n1`, the “Percent Effect” value (10 mM as filed; unlikely as a test dose) is -0.7988% and 3.277% and 6.003%.
